In PubChem BioAssay AID2783 (National Center for Advancing Translational Sciences (NCATS), 2010):
Inconclusive results are not listed. Activity calls are given as the source filed them. The call rests on the fitted dose curve; in most records, active means well fitted inhibition curve with a large enough effect in the polarisation, with a control signal flat (not every such curve was filed as active); inconclusive means small, poorly fitted or top-dose-only effect, or effect the other way, or a change in a side signal; inactive means no such curve, though single readings can be large or run the other way; the % refers to the polarisation.

Molecular target: Menin (Homo sapiens) (UniProt O00255)
Assay: Confirmation of Inhibitors Targeting the Menin-MLL Interaction in MLL Related Leukemias: Competition With Fluorescein Labeled MLL-derived Peptide

Chain of Menin (Homo sapiens) (O00255 whole entry, looked up): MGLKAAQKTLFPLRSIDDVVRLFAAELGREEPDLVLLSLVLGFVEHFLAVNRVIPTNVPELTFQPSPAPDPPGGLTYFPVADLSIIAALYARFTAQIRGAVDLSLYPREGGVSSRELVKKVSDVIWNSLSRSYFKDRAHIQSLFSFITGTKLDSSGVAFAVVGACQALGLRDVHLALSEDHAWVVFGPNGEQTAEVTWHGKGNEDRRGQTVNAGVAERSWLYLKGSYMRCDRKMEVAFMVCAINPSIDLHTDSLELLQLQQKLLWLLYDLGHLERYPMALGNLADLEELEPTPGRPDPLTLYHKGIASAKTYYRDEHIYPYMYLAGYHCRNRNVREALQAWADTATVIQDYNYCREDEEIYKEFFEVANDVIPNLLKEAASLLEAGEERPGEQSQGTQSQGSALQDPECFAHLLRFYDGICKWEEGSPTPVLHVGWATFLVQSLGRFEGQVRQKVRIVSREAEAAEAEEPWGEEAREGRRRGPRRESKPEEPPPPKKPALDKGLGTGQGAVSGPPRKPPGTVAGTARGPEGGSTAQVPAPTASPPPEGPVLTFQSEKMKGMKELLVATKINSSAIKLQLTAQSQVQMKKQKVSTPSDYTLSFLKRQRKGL

Compound | outcome
CN(CCOc1ccc(Cl)cc1)CC(O)c1ccccc1 (stereo not drawn) | inactive
CCN(CC)c1nc(-c2ccc(C(=O)NN)cc2)nc(-c2ccc(C(=O)NN)cc2)n1 | inactive
CN1C[C@@H]2C[C@H]1CN2c1cc2c(cc1F)c(=O)c(C(=O)O)cn2C1CC1 | inactive
CN(C)c1ccc(N=Nc2ccc(C(=O)O)cc2)cc1 | inactive
O=C1C(Cl)=C(NC(=O)c2ccccc2)C(=O)C(Cl)=C1NC(=O)c1ccccc1 | inactive
O=[N+]([O-])CC(c1ccccc1)P(=O)(c1ccccc1)c1ccccc1 (stereo not drawn) | inactive
C=C1CCC[C@]2(C)C[C@H]3OC(=O)C(CNCCN(CC)CC)[C@H]3CC12 (stereo partly drawn) | inactive
COc1cc2c(cc1NC(=S)NC(=O)c1c(OC)cccc1OC)oc1ccccc12 | inactive
COc1cccc(OC)c1NC(=O)CN1CCN(C)CC1 | inactive
CC(=O)Nc1ccc(-c2cc(-c3ccc(NC(C)=O)cc3)nc(-c3ccc(NC(C)=O)cc3)n2)cc1 | inactive
Cc1cc(C)c2c(=O)cc(C(=O)NCc3ccccc3)oc2c1 | inactive
c1ccc2c(c1)nc(N1CCOCC1)c1c3ccccc3[nH]c21 | inactive
COc1cccc(-c2nn(-c3ccccc3)cc2/C=C\C(=O)c2cccs2)c1 | inactive
Cc1ccc(NC(=O)C(OC(=O)c2ccc(C=O)cc2)c2ccccc2)cc1Cl (stereo not drawn) | inactive
O=C(/C=C/c1ccccc1)c1cccs1 | inactive
O=C(CS)Nc1ccc2ccccc2c1 | inactive
O=S(=O)(Nc1cccc(-c2cn3cccnc3n2)c1)c1ccccc1 | inactive
CCc1nnc(NC(=O)C2(C)COC(c3ccc(OC)cc3)OC2)s1 (stereo not drawn) | inactive
